Bioassay records deposited in PubChem BioAssay by National Center for Advancing Translational Sciences (NCATS).
Only some compounds are listed: those with a hit (about 3.5% of all), similar ones and a draw of the others.
RE007 growth inh – qHTS Assay for Inhibitors of the HIV-1 protein Vpr. S. pombe RE007 Vpr strain, BacTiter-Glo ATP luminescence, 24 h. Potency, µM (titrated, usually from 92.2 µM), usual class: inhibitors. 0.21% of 360,000 active; active = well fitted falling curve with a large enough effect; inconclusive = small, poorly fitted or top-dose-only effect; inactive = no such curve, though single readings can be large or run the other way; also: nearly all actives have a fitted effect of over 50% in size
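Fission yeast strain RE007, carrying one chromosomally integrated HIV-1 vpr copy, was seeded at OD 0.01 in PMG+AL medium with 23 nL pinned compound. After 24 h at 30 °C and 99% humidity, viability was read by BacTiter-Glo luminescence.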
NS1 function inh – qHTS Assay for Inhibitors of Influenza NS1 Protein Function | 0.4% of 270,000 active | Potency, µM (doses to about 46.1 µM); calls by dose curve; also: actives are rising curves; nearly all actives have a fitted effect of over 50% in size
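S. cerevisiae expressing influenza A NS1, grown in glucose, washed, then diluted 1:100 into pH 6.0 -URA galactose medium with 23 nl compound. Growth recovery read as OD600; NS1-free strain serves as control.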
TbPYK inhibitor – qHTS of Trypanosoma Brucei Inhibitors. Potency, µM (doses to about 76.8 µM), usual class: inhibitors. 0.12% of 410,000 active. pyruvate kinase (Trypanosoma brucei), Q57TT1. TbPYK enzyme, Kinase-Glo Plus ATP luminescence, 45 min; also: nearly all actives have a fitted effect of over 50% in size
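Quantitative HTS: titrated library compounds versus trypanosomal pyruvate kinase in TEA buffer (pH 7.2) containing KCl, MgCl2, BSA and Tween-20. Reactions were initiated with ADP, 130 uM final. Kinase-Glo Plus luminescence was read after 45 min at RT.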
Sm TGR block – qHTS Assay for the Inhibitors of Schistosoma Mansoni Peroxiredoxins; Schistosoma mansoni thioredoxin glutathione reductase (TGR), Q962Y6; purified TGR, DTNB reduction, TNB absorbance 405 nm; Potency, µM (highest dose often 114 µM), most hits filed as inhibitors; 3% of 360,000 active; also: nearly all actives have a fitted effect of over 60% in size
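First, TGR (20 nM dispensed) and NADPH were mixed with compound. Second, a 15 min room-temperature incubation followed. Third, further NADPH and then DTNB were added to start the reaction. Finally, TNB absorbance was monitored kinetically.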
LmPK inhibitor – qHTS Assay for Inhibitors of Leishmania Mexicana Pyruvate Kinase (LmPK). Q27686. purified LmPK, Kinase-Glo ATP luminescence, 1 h. Potency, µM (doses to about 57.5 µM), hits mostly inhibitors. 0.37% of 290,000 active. AID 1721, 2009
Target sequence (Q27686 whole entry, looked up): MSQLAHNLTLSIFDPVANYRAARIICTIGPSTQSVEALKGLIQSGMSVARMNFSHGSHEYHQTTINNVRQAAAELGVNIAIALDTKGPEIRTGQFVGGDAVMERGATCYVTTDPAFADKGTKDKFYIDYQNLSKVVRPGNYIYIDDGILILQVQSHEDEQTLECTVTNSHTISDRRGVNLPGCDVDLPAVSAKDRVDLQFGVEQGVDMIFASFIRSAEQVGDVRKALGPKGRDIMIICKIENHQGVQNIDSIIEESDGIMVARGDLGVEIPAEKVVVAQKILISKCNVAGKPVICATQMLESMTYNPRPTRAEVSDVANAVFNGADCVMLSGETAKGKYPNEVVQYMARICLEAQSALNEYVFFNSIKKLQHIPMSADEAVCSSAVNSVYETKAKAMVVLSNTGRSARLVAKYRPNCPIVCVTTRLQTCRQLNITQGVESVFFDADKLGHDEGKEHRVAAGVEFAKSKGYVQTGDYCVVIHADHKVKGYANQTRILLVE
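Kinase-Glo luminescence read after 1 h RT reaction of 0.1 nM LmPK with 0.5 mM PEP and 0.1 mM ADP. Activity scaled between uninhibited and enzyme-free controls.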
FBPA Giardia inh – qHTS Assay for Inhibitors of Fructose-1,6-bisphosphate Aldolase from Giardia Lamblia. Potency, µM (doses to about 59.6 µM), actives largely listed as inhibitors. purified Giardia FBPA. 0.71% of 290,000 active. AID 2451, 2010; also: nearly all actives have a fitted effect of over 55% in size
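Giardia FBPA (40 nM reagent) was preincubated 10 min at RT with compound (up to 57.5 uM final), then substrate plus GAPDH/TPI/NAD/arsenate coupling system with diaphorase/resazurin was added; resorufin fluorescence (525/598 nm) was read after 20 min.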
A number is an active result; i = inactive; ? = inconclusive; nt = not tested or not shown; [ ] = dose if it differs, or a comment. Unless noted, calls follow the shape of the dose curve; as a rule, active = well fitted curve in the direction sought with a large enough effect; inconclusive = small, poorly fitted or top-dose-only effect, or another doubt; inactive = no such curve, though single readings can be large; an effect the other way counts as inactive or inconclusive.

SMILES	RE007 growth inh	NS1 function inh	TbPYK inhibitor	Sm TGR block	LmPK inhibitor	FBPA Giardia inh
Cc1ccc(-n2c(COc3cccc(C)c3)n[nH]c2=S)cc1	i	i	16µM	i	?	i
CC1(C)CC(=O)C(C(C2=C(O)CC(C)(C)CC2=O)c2ccc(Br)s2)C(=O)C1 (stereo not drawn)	?	i	?	10µM	i	i
CC(C)NC(=O)NC1C2CC3CC(C2)CC1C3 (stereo not drawn)	i	i	i	89µM	i	i
COc1cc(/C=C2\N=C(C)OC2=O)cc(Cl)c1OC(C)=O	i	i	i	10µM	i	i
Cc1ccc(S(=O)(=O)N2CCSC2c2ccco2)cc1 (stereo not drawn)	i	?	i	45µM	i	?
CCOc1ccc2c(c1)n([O-])c1c([n+]2=O)CCCC1	i	i	i	5.6µM	i	14µM
O=C(CC1(O)C(=O)Nc2ccccc21)c1ccc(-n2cccc2)cc1 (stereo not drawn)	i	i	i	50µM	i	i
C[C@H](NC(c1cccc2nc(O)c(O)nc12)P(=O)(O)O)c1ccc(Br)cc1 (stereo partly drawn)	nt	nt	nt	nt	nt	i
Cn1ccnc1Sc1ccccc1[N+](=O)[O-]	i	nt	i	i	i	i
COc1ccc(C2SCC(=O)Nc3c2c(=O)[nH]n3C2CCCCCC2)cc1 (stereo not drawn)	i	i	i	40µM	i	i
CCC(C)[C@H](NC(=O)[C@@H]1Cc2ccccc2CN1)C(=O)NCc1ccc(C)cc1 (stereo partly drawn)	i	nt	i	nt	nt	nt
Cc1cc2c(ccc3[nH]onc32)n1	i	i	i	32µM	i	?
O=C1CCCCc2sc(Br)c([N+](=O)[O-])c2N1	i	i	i	0.79µM	i	i
COc1ccc(NC(=O)/C=C/c2cc(OC)c(OC)c(OC)c2)cn1	i	i	i	45µM	i	i
O=S1(=O)C2CC3C=CC2(O3)C(O)C(Cc2ccccc2)N1Cc1cccc(C(F)(F)F)c1 (stereo not drawn)	nt	nt	nt	nt	nt	i
O=C(c1ccc(CSc2nc3ccncc3n2Cc2ccccc2F)cc1)N1CCCCCC1	nt	nt	i	i	nt	nt
O=C(Nc1cccc([N+](=O)[O-])c1)c1ccncc1	i	i	i	i	i	i
Cc1ccc(S(=O)(=O)CCC(=O)Nc2ccccc2C)cc1	i	i	i	40µM	i	i
Cc1ccc2c(c1)=C/C(=C\c1c(O)[nH]c(=S)[nH]c1=O)C(=O)N=2	nt	i	nt	13µM	i	?
Cc1ccc(CNC(=O)c2ccc3c(O)c(S(=O)(=O)c4ccc(Cl)cc4)c(=O)[nH]c3c2)cc1	nt	nt	i	i	nt	nt
COc1ccc(NC(=O)C2C3C=CC(O3)C2C(=O)O)cc1 (stereo not drawn)	i	i	i	45µM	i	i
N#CCCSC(=S)[C@H]1CCCC1=N	nt	i	nt	nt	nt	nt
CCCC1(C(=O)OC)NC(c2ccco2)C2C(=O)N(c3ccc(C)cc3)C(=O)C21 (stereo not drawn)	i	i	i	i	i	i
NNc1nncc2ccccc12	nt	i	i	nt	nt	5µM
COc1ccc(/C=N/Nc2nccnc2Cl)c(OC)c1	i	i	i	nt	10µM	i
SMILES	RE007 growth inh	NS1 function inh	TbPYK inhibitor	Sm TGR block	LmPK inhibitor	FBPA Giardia inh
CC(/C=C/c1ccco1)=N\NC(=O)c1cc(C)[nH]n1	i	i	i	28µM	i	?
Cc1ccc(OCc2n[nH]c(=S)n2-c2ccccc2)cc1C	i	i	?	i	?	i
Cc1ccccc1NC(=O)c1sc2nc(-c3ccncc3)ccc2c1N	nt	nt	i	i	nt	nt
CCN1C(C)=C(C(=O)OC(C)C)C(c2ccccc2Cl)C(C(=O)O)=C1C(=O)O (stereo not drawn)	nt	nt	nt	nt	nt	i
CCOC(=O)c1c(C)[nH]c(C)c1S(=O)(=O)N1CCN(c2cccc(C(F)(F)F)c2)CC1	nt	nt	i	i	nt	nt
Cc1nc(N2CCN(C(=O)c3ccco3)CC2)c2c3c(sc2n1)CCCC3	i	i	i	45µM	i	i
CN(C)CCN(C(=O)c1ccc(N2C(=O)CCC2=O)cc1)c1nc2cc3c(cc2s1)OCCO3	nt	nt	nt	35µM	i	i
Cc1ccc(-n2c(CCc3ccccc3)n[nH]c2=S)cc1C	i	?	?	i	14µM	i
COc1ccc2c(c1)c1ncn(CCN3CCCC3)c(=O)c1n2C	i	i	i	i	i	i
COc1ccc(CSCCc2n[nH]c(=S)n2-c2ccccc2)cc1	i	i	3.2µM	i	i	i
O=C1OC2(CCCCC2)OC(=O)C1=CNc1ccc2c(c1)OCO2	i	i	i	i	i	i
O=C(c1ccco1)N1CCN(C(=O)c2ccco2)CC1	i	nt	i	nt	nt	nt
C/C=C/C(=O)[C@@H](C)[C@@H](/C=C/C[Si](C)(C)C)C(C)C	nt	nt	nt	nt	nt	i
Cc1ccsc1-c1n[nH]c(=S)n1C1CCCCC1	i	i	3.2µM	i	8.9µM	i
COc1ccc(/C=N/Nc2nccnc2Cl)cc1	?	i	?	i	7.1µM	i
COc1ccc(/C=N/Nc2nc(=O)[nH]nc2C)cc1[N+](=O)[O-]	i	i	i	i	i	i
O=C(CC1C(=O)NCCN1Cc1cccc(C(F)(F)F)c1)NC1CCCCCC1 (stereo not drawn)	i	i	i	22µM	i	nt
CC(C)c1cc(C(=O)NCc2ccccc2)no1	nt	nt	i	i	nt	nt
Cc1c(C(=O)NCc2cccc(Cl)c2)sc2ncnc(N(C)C3CCCCC3)c12	nt	nt	i	i	nt	nt
CC1=N/C(=C/c2cccnc2)C(=O)O1	i	nt	i	22µM	i	i
CCCN(CCC)C(=O)C1CCCN(c2ncnc3onc(-c4ccc(F)cc4)c23)C1 (stereo not drawn)	nt	nt	i	i	nt	nt
CCOP(=O)(C1=C(O)C(=O)C(C(C)(C)C)=CC1=O)c1ccccc1 (stereo not drawn)	i	nt	?	1.4µM	i	?
COc1cc(N2CCC(N3CCN(C)CC3)CC2)ccc1Nc1ncc(Cl)c(Nc2ccccc2S(=O)(=O)C(C)C)n1	nt	nt	i	nt	nt	nt
COc1ccc(/C=N/Nc2nncc3ccccc23)cc1	i	i	?	i	11µM	i
CN1COc2ccc3ccccc3c2C1	i	nt	i	4µM	i	i
O=C1NC(=Nc2cccc(O)c2)S/C1=C\c1cccnc1	i	i	i	8.9µM	i	i
COc1ccc(CNC(=O)CCc2nnc3n(C)c(=O)c4sccc4n23)cc1	nt	nt	i	i	nt	nt
CC(C)(C)OC(=O)N1CCN(C(=O)c2[nH]cnc2C(=O)Nc2ccon2)CC1	i	nt	i	i	nt	nt
O=C(NCc1ccco1)c1ccc2c(c1)C(=O)c1ccccc1-2	i	i	i	13µM	i	i
CC(=O)c1ccc(C(=O)N2CCCC(C(=O)c3ccc(Cl)cc3)C2)s1 (stereo not drawn)	i	i	i	i	i	nt
